Source: PubChem BioAssay (NCATS)
Inconclusive results are not listed. Active and inactive are the calls of the source. Calls follow the shape of the dose curve; as a rule, active = well fitted curve in the direction sought with a large enough effect; inconclusive = small, poorly fitted or top-dose-only effect, or another doubt; inactive = no such curve, though single readings can be large; an effect the other way counts as inactive or inconclusive.

Key:
[1] = Quantitative High-Throughput drug screen in 47 multiple myeloma cell lines against the NCATS MIPE library collection: ARP1_JJKsccF8 cell viability assay (AID 1918928; also: nearly all actives have a fitted effect of over 40% in size)
Outline: (§1)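 ATP readout (CellTiter-Glo), 48 h drug incubation, 37 °C/5% CO2, 500 cells per well; normalisation to DMSO (100%) and media-only (0%) controls.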

[2] = Quantitative High-Throughput drug screen in 47 multiple myeloma cell lines against the NCATS MIPE library collection: ARD_JJKsccE7 cell viability assay (AID 1918929)
Outline: (§2)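 CellTiter-Glo ATP luminescence gave viability after 48 h compound treatment at 37C of 500 multiple myeloma cells per well. Normalisation used DMSO-only wells as 100% and media-only wells as 0% viability; primary qHTS of approved and investigational drugs.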

[3] = Quantitative High-Throughput drug screen in 47 multiple myeloma cell lines against the NCATS MIPE library collection: INA6_PLB cell viability assay (AID 1918965; also: nearly all actives have a fitted effect of over 55% in size)
Outline: (§3)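 Myeloma cell lines, 500 cells per well, exposed to MIPE 4.0 library compounds for 48 h at 37C, 5% CO2. Viability from ATP by CellTiter-Glo luminescence; normalised to DMSO (100%) and media-only (0%) wells.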

[4] = Quantitative High-Throughput drug screen in 47 multiple myeloma cell lines against the NCATS MIPE library collection: Karpas620_DSMZ cell viability assay (AID 1918959); also: nearly all actives have a fitted effect of over 30% in size
Outline: as §3

[5] = Quantitative High-Throughput drug screen in 47 multiple myeloma cell lines against the NCATS MIPE library collection: JIM1_ECACC cell viability assay (AID 1918964)
Outline: as §2

[6] = Quantitative High-Throughput drug screen in 47 multiple myeloma cell lines against the NCATS MIPE library collection: JJN3_DSMZ cell viability assay (AID 1918966; also: nearly all actives have a fitted effect of over 50% in size)
Outline: as §2

[7] = Quantitative High-Throughput drug screen in 47 multiple myeloma cell lines against the NCATS MIPE library collection: KHM11_PLB cell viability assay (AID 1918962); also: nearly all actives have a fitted effect of over 35% in size
Outline: as §3

[8] = Quantitative High-Throughput drug screen in 47 multiple myeloma cell lines against the NCATS MIPE library collection: KMM1_JCRB cell viability assay (AID 1918960); also: nearly all actives have a fitted effect of over 30% in size
Outline: as §1

[9] = Quantitative High-Throughput drug screen in 47 multiple myeloma cell lines against the NCATS MIPE library collection: Karpas417_ECACC cell viability assay (AID 1918961); conditions: Karpas417 myeloma viability, CellTiter-Glo ATP luminescence, 48 h; viability (% of DMSO): at 45.8 µM (top of the series)
Outline: as §3

[10] = Quantitative High-Throughput drug screen in 47 multiple myeloma cell lines against the NCATS MIPE library collection: JIM3_ECACC cell viability assay (AID 1918963; also: nearly all actives have a fitted effect of over 35% in size)
Outline: as §3

Measured: Potency
Potency is read from the fitted curve at half-maximal effect.

CCCCc1ccc2nc(NC(=O)OC)[nH]c2c1
active: [1] 0.0066 µM | [2] 0.0093 µM | [3] 0.001 µM

C[C@H](Cc1ccc(O)c(O)c1)[C@@H](C)Cc1ccc(O)c(O)c1
active: [1] 20.9 µM | [4] 5.26 µM | [3] 9.35 µM | [6] 14.8 µM
inactive: [5]

CN(C)C(=O)COC(=O)Cc1ccc(OC(=O)c2ccc(N=C(N)N)cc2)cc1
active: [4] 7.43 µM | [7] 0.662 µM | [3] 1.48 µM
inactive: [1]

NC(=NCc1ccccc1)NC(=O)c1nc(Cl)c(N)nc1N
inactive: [1]
active: [7] 10.5 µM | [3] 9.35 µM

Nc1ncn([C@H]2C[C@H](O)[C@@H](CO)O2)c(=O)n1
active: [2] 0.418 µM | [4] 0.132 µM | [8] 0.296 µM | [3] 0.0235 µM
inactive: [7]

O=C(NCC1CCCCN1)c1cc(OCC(F)(F)F)ccc1OCC(F)(F)F (centres undefined)
active: [2] 3.72 µM | [4] 1.32 µM | [8] 2.64 µM | [9] 0.0743 µM | [7] 9.35 µM | [10] 8.33 µM | [5] 1.87 µM | [3] 13.2 µM

CCN(CC)C(=S)SSC(=S)N(CC)CC
active: [1] 0.0235 µM | [10] 0.001 µM | [3] 0.001 µM

Cc1ccc(C)c(OCCCC(C)(C)C(=O)O)c1
inactive: [1] | [6]
active: [3] 20.9 µM

O=c1c(O)c(-c2cc(O)c(O)c(O)c2)oc2cc(O)cc(O)c12
inactive: [2] | [4] | [8] | [7] | [10]

CC1Cc2ccccc2N1NC(=O)c1ccc(Cl)c(S(N)(=O)=O)c1 (centres undefined)
inactive: [1] | [4] | [10] | [3]

O=C1CCc2ccc(OCCCCN3CCN(c4cccc(Cl)c4Cl)CC3)cc2N1
active: [1] 23.5 µM | [10] 14.8 µM
inactive: [5]

NS(=O)(=O)c1cc(C(=O)O)c(NCc2ccco2)cc1Cl
inactive: [1] | [4] | [8] | [10] | [5]

COCCCOc1ccnc(CS(=O)c2nc3ccccc3[nH]2)c1C (centres undefined)
not listed: [1] | [5] | [6]
inactive: all other assays above

C[C@@H](N)C1CCC(C(=O)Nc2ccncc2)CC1 (some centres undefined)
active: [3] 18.7 µM
inactive: [1] | [4] | [8] | [6]

Nc1nc(OCc2ccccc2)c2[nH]cnc2n1
active: [1] 20.9 µM | [9] 16.6 µM | [10] 13.2 µM | [3] 18.7 µM
inactive: [4] | [7]

CCOC(=O)C(C)Oc1cccc2c(=O)n(CC(=O)Nc3ccc4c(c3)OCCO4)ccc12 (centres undefined)
active: [8] 13.2 µM
inactive: [2] | [4] | [7] | [5] | [3]

CN(C)CCc1c[nH]c2ccc(Cn3cncn3)cc12
active: [3] 1.66 µM
inactive: [1] | [10]

NC(=O)Cc1cccc(C(=O)c2ccccc2)c1N
inactive: [2] | [4] | [8] | [7] | [10] | [3]

CC1(C)NC(=O)N(c2ccc([N+](=O)[O-])c(C(F)(F)F)c2)C1=O
inactive: [2] | [4] | [8] | [7]
active: [5] 0.235 µM | [3] 3.32 µM

Nc1ccn([C@@H]2O[C@H](CO)[C@@H](O)C2O)c(=O)n1 (some centres undefined)
inactive: [4] | [8] | [9] | [10]
active: [2] 8.33 µM | [5] 4.18 µM

O=C1NC(=O)C(c2ccccc2[N+](=O)[O-])=C1Nc1ccc(O)c(Cl)c1
inactive: [1] | [4] | [5]

CN(C)[C@@H](CCOc1cccc2ccccc12)c1ccccc1
inactive: [4] | [5]
active: [1] 26.4 µM | [3] 18.7 µM

CCN(CCO)CCCC(C)Nc1ccnc2cc(Cl)ccc12 (centres undefined)
inactive: [1] | [4] | [8] | [10] | [5]

CN1CCC(=C2c3ccccc3CCc3sccc32)CC1
active: [3] 16.6 µM
inactive: [1]

Nc1cccc2c1CN(C1CCC(=O)NC1=O)C2=O (centres undefined)
inactive: [1] | [4] | [8] | [10]

O=C1c2c(O)cc(O)cc2OC(c2ccc(O)c(O)c2)C1O (centres undefined)
inactive: [1] | [4] | [8] | [10] | [5] | [3]

Cc1cc(O)c2c(c1)C(=O)c1cc(O)cc(O)c1C2=O
not listed: [1] | [6] | [7]
inactive: all other assays above

Cc1cccc(C#Cc2ccccc2)n1
inactive: [4] | [8] | [10]
active: [1] 20.9 µM | [3] 13.2 µM

CCOC(=O)c1c(C)n(C)c2ccc(O)cc12
inactive: [2] | [4] | [8] | [10]

CC(=O)O[C@H]1C(=O)[C@@]2(C)C([C@H](OC(=O)c3ccccc3)[C@]3(O)C[C@H](OC(=O)[C@H](O)[C@@H](NC(=O)c4ccccc4)c4ccccc4)C(C)=C1C3(C)C)[C@]1(OC(C)=O)CO[C@@H]1C[C@@H]2O (some centres undefined)
inactive: [1] | [7] | [10]

N=C(N)c1ccc2cc(OC(=O)c3ccc(N=C(N)N)cc3)ccc2c1
inactive: [2] | [4] | [8] | [10] | [5]

CCC(C)(Oc1ccc(C2(c3ccc(OC(C)(CC)C(=O)O)cc3)CCCCC2)cc1)C(=O)O (centres undefined)
inactive: [2] | [4] | [8] | [7] | [10]
